In all, about 340,000 compounds went through this assay and about 8,500 (2.5%) were called active. The sample as a whole holds a higher share of actives than the screen did. Unmarked numbers belong to inactive results.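 The calls were made as follows: active = melting temperature shift of at least 10% of the positive control shift, at one fixed dose; inactive = the rest.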
System: Glutamate receptor ionotropic, NMDA 3A (GRIN3A) ligand-binding domain
Assay: NR3A LBD thermal stabilization by compounds – biophysical, differential scanning fluorimetry, uHTS, primary screen (AID 1259313)
Conditions: at 25 µM, active compounds read high, 0% = protein alone, 100% = glycine-bound protein

Row | Compound | Tm shift relative to glycine control
1 | CC(C)c1c(C(=O)N/N=C/c2ccc(-c3ccccc3)cc2)nnn1-c1nonc1N | 1.62%
2 | COC(=O)C1=C(C)N(C)C(C)=C(C(=O)OC)C1c1cccc(Br)c1 | 10.9% (active)
3 | Nc1nc(SCc2ccc([N+](=O)[O-])cc2)c2ncn(C3OC(CO)C(O)C3O)c2n1 (stereo not given) | 1.21%
4 | COc1cc2[nH]c(=S)n(CCN3CCCCC3C)c(=O)c2cc1OC (stereo not given) | -1.68%
5 | CCOC(=O)C1=C(C)c2ccccc2OC1C(=O)OCC (stereo not given) | 0.67%
6 | Nc1nonc1-n1nnc(C(=O)N/N=C\c2ccncc2)c1CN1CCCCC1 | 0.45%
7 | Cc1cc(C)c(C(=O)CSc2nc(C)cc(=O)[nH]2)c(C)c1 | -3.2%
8 | O=C(Nc1ccccc1C(F)(F)F)c1cc(-c2ccc(O)cc2)on1 | 12.7% (active)
9 | COc1cccc(N(Cc2nnc3n2CCCCC3)C(=O)Nc2ccccc2F)c1 | 0.08%
10 | COc1ccc(/C=N/Nc2ccccc2C(=O)O)cc1 | -10.2%
11 | CCC1(C(=O)c2ccccc2)C(c2cccc([N+](=O)[O-])c2)C1(C(=O)OC)C(=O)OC (stereo not given) | -4.39%
12 | CC[C@]12c3[nH]c4ccc(OC)cc4c3CCN1C(=O)C(CC(=O)NCCN1CCOCC1)C[C@@H]2C(=O)N1CCN(C(=O)C2CC2)CC1 (stereo not given in full) | -2.01%
13 | NS(=O)(=O)c1ccc2nc(NC(=O)C3=COCCO3)sc2c1 | -8.75%
14 | CCN(C(=O)CSc1nnc(-c2ccc(OC(F)F)cc2)n1N)C1CCS(=O)(=O)C1 (stereo not given) | 0.42%
15 | O=C(c1ccco1)N1CCN=C1SCc1cccc(Cl)c1 | 0.08%
16 | Cc1ccc2[nH]cc(CCCN3C(=O)c4ccccc4C3=O)c2c1 | -9.79%
17 | CC1CN(c2cc(=O)n(Cc3ccc(F)cc3)c(=O)[nH]2)CC(C)O1 (stereo not given) | -2.45%
18 | O=C(CSc1ccc(/C=N/NC(=O)c2cccc(F)c2)o1)Nc1ccccc1 | 12.4% (active)
19 | CCOC(=O)C1=C(CC)Nc2ccccc2N=C1NC(=O)c1cccc(S(=O)(=O)N2CCCC2)c1 | 0%
20 | Cn1nnnc1SCC(=O)N1CCN(C(c2ccccc2)c2ccccc2)CC1 | 11% (active)
21 | CC(=O)c1ccc(N2CCN(C(=O)C3CCN(S(=O)(=O)c4ccc5c(c4)CC(C)N5C(=O)C4CC4)CC3)CC2)cc1 (stereo not given) | 1.27%
22 | CCOC(=O)[C@H]1[C@H]2COc3ccc(OC)cc3[C@@H]2N2C(=O)c3ccc(F)cc3NC(=O)[C@@]12C | -0.63%
23 | O=C(CCc1ccc(S(=O)(=O)N2CCOCC2)cc1)OCC(=O)c1ccc(Br)cc1 | -0.17%
24 | Cc1cccc(N=Nc2c(O)[nH]c3ccc(F)cc23)c1 | 10.2% (active)
25 | COc1ccc2[nH]cc(CCN3C(=O)c4ccc(C(=O)O)cc4C3=O)c2c1 | -2.98%
26 | O=C(COC(=O)c1ccc(Cl)nc1)NCc1ccc2c(c1)OCO2 | -1.93%
27 | CC1CCCN(C(=O)Cn2c(=O)oc3cc(S(=O)(=O)N4CCCCC4C)ccc32)C1 (stereo not given) | -0.87%
28 | COc1ccc(CCNC2=C(Cl)C(=O)N(Cc3ccccc3)C2=O)cc1OC | 2.81%

Row | Compound | Tm shift relative to glycine control
29 | O=[N+]([O-])c1ccc(N=NNc2ccc([N+](=O)[O-])cc2)cc1 | 4.69%
30 | CCOc1cc(/C=N/O)ccc1OCc1ccccc1F | -0.35%
31 | CCOC(=O)c1ccccc1NC(=O)CSc1nc2ccccc2c(=O)[nH]1 | -1.86%
32 | COCC(=O)Nc1nnc(COc2ccccc2)s1 | 2.29%
33 | O=C(CN1CCN(S(=O)(=O)c2ccc(F)cc2)CC1)Nc1ccccc1F | -1.4%
34 | O=C(Nc1ccc2ccccc2c1)Nc1ccc2snnc2c1 | 157% (active)
35 | CCc1ccc(NC(=O)Cn2nnc(C(=O)NCc3ccc4c(c3)OCO4)c2N)cc1 | 8.72%
36 | COc1ccc(C(c2nnnn2Cc2cccs2)N2CCN(c3ccccc3)CC2)cc1OC (stereo not given) | 0%
37 | C=C(C)COc1ccc(-c2ncncc2-c2ccc(OC)cc2)c(O)c1 | -1.75%
38 | O=C(CSc1nc2ccc([N+](=O)[O-])cc2[nH]1)c1ccc(Cl)cc1 | 18.5% (active)
39 | CN(C)S(=O)(=O)c1ccc(NC(=O)COC(=O)c2n[nH]c3ccccc23)cc1 | -2.54%
40 | CCOc1cc(/C=C/C(=O)OCC(=O)NCCN2C(=O)CSC2=O)ccc1OCC(C)C | 0.08%
41 | N#CCc1c[nH]c2ccc([N+](=O)[O-])cc12 | 14% (active)
42 | Cc1ccc(S(=O)(=O)c2nnn3c2nc(N2CCN(c4ccccn4)CC2)c2ccccc23)cc1 | 5.05%
43 | CC1CC1C(=O)OCC(=O)c1c(N)n(C)c(=O)n(C)c1=O (stereo not given) | -0.75%
44 | CC1(NC(=O)CCS(=O)(=O)c2ccc(Cl)cc2)CCS(=O)(=O)C1 (stereo not given) | 1.08%
45 | CCOc1cnc(C(=O)NNC(=O)c2ccccc2Br)o1 | -1.85%
46 | CCCCN(C(=O)c1nn(C)c(=O)c2ccccc12)c1c(N)n(CCC)c(=O)[nH]c1=O | 0.36%
47 | COc1cccc(CNS(=O)(=O)c2ccc3c(c2)CC(C)N3C(C)=O)c1 (stereo not given) | 2.23%
48 | CC(C(=O)NC1CCS(=O)(=O)C1)N1C(=O)/C(=C/c2ccc(Cl)cc2)SC1=S (stereo not given) | -5.79%
49 | CCOC(=O)CNc1nc2ccccc2n2c(C)nnc12 | -9.54%
50 | Cc1ccc(-c2nn(-c3ccccc3)cc2C(=O)NC2CCC(O)CC2)cc1 (stereo not given) | -1.68%
51 | O=C1CCCC(O)=C1N=Nc1ccc2ncsc2c1 | -0.17%
52 | C=C(C)COc1ccc(-c2n[nH]c(C)c2-c2ccccc2)c(O)c1 | 10.9% (active)
53 | COc1cc2[nH]c(=S)n(Cc3ccc(C)o3)c(=O)c2cc1OC | 13.2% (active)
54 | COC(=O)c1cc(NS(=O)(=O)c2ccc3c(c2)c(=O)n(C)c(=O)n3C)cc(C(=O)OC)c1 | -17.2%
55 | COc1ccc(CNC(=O)c2cc(=O)c3c(C)cc(C)cc3o2)cc1 | -0.39%
